Compounds without any hit were thinned out: in the full panel of roughly 79,000, 15% have a hit. A number with no mark means an inactive call. Activity calls are given as the source filed them. Cut-off read from the data, not from the text of the source: active = growth inhibition above about 70%; inactive = the rest.

The test can be described thus: NCI Yeast Anticancer Drug Screen. Data for the mlh1 strain (AID 171).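 Note: 0% = growth of vehicle-treated control cultures of the same strain.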 Particulars: S. cerevisiae mlh1 strain growth inhibition, stronger effect = higher value. Here is the method:
Growth inhibition of yeast strains with defined genetic alterations is measured as a screen for potential anti-cancer activity. Selected strains with alterations in DNA damage repair or cell cycle control were exposed to compounds and growth inhibition was measured relative to vehicle treated controls. The strain used in this assay is mlh1

With `[Cl][Pt+2][Cl].[NH-]CC1(C[NH-])CCCCC1`, the growth inhibition (at 1.2 µM) is -68%; the growth inhibition (at 3.7 µM) was -2%; the growth inhibition (at 11.0 µM) is 97% (active); the growth inhibition (at 33.0 µM) was 98% (active); the growth inhibition (at 100.0 µM) is 97% (active).
As to `CN(C)CCn1c2ccccc2c2nc3cc4ccccc4cc3nc21`, the growth inhibition (at 1.2 µM) is 2%; the growth inhibition (at 3.7 µM) is 9%; the growth inhibition (at 11.0 µM) is 33%; the growth inhibition (at 33.0 µM) was 80% (active); the growth inhibition (at 100.0 µM) is 98% (active).
`CCOC(=O)/C(O)=C(/C=N/C(=S)Nc1c(CC)cccc1CC)C(=O)OCC`: the growth inhibition is -6% (at 1.2 µM); -4% (at 3.7 µM); 6% (at 11.0 µM); 28% (at 33.0 µM); 45% (at 100.0 µM).
As to `COc1ccc(C(=O)NCCN(C)C)c2nc3ccccc3cc12`, the growth inhibition was 26% (at 1.2 µM); 23% (at 3.7 µM); 18% (at 11.0 µM); 29% (at 33.0 µM); 75% (active) (at 100.0 µM).
As for `Nc1cccc2cc(Cl)cnc12`, the growth inhibition was -40% (at 1.2 µM); -41% (at 3.7 µM); -40% (at 11.0 µM); -33% (at 33.0 µM); 49% (at 100.0 µM).
`O=C1OC(c2ccc(Cl)cc2)Sc2ccccc21` (stereo not given): the growth inhibition by setting is: (at 1.2 µM) 6%; (at 3.7 µM) 12%; (at 11.0 µM) 27%; (at 33.0 µM) 97% (active); (at 100.0 µM) 98% (active).
`COc1ccc2c(C)cc(N/N=C/c3sccc3C)nc2c1`: the growth inhibition runs as follows: (at 1.2 µM) -27%; (at 3.7 µM) -5%; (at 11.0 µM) -7%; (at 33.0 µM) 60%; (at 100.0 µM) 56%.
Taken in the same sequence, the figures for `O=C1OC(/C=C/c2ccccc2)Sc2ccccc21` (stereo not given) were 1%, 3%, 7%, 12% and 26%.
